Test results: PubChem BioAssay
A number with no mark means an inactive call. Calls of active or inactive are those of the source.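 The calls were made as follows, unless noted: active = fluorescence slope after compound addition differing from the mean of all screened samples at 99.7% confidence, in either direction; inactive = the rest.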

Target: Voltage-gated potassium channel subunit beta-2 (Rattus norvegicus) (UniProt P62483)
Assay: enhancers of rat Kvbeta2 NADPH turnover – biochemical, NADPH fluorescence, primary screen (AID 623;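 active = NADPH fluorescence slope more negative than the mean of all samples by about 3 SD, 99.7% confidence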;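 also: fluorescence intensity change per second fitted from 20 to 320 s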)
Settings: Recombinant KvBeta, NADPH fluorescence decrease slope, 10 min; at 10 µM; active compounds read low

Sequence of Voltage-gated potassium channel subunit beta-2 (Rattus norvegicus) (P62483 whole entry, looked up): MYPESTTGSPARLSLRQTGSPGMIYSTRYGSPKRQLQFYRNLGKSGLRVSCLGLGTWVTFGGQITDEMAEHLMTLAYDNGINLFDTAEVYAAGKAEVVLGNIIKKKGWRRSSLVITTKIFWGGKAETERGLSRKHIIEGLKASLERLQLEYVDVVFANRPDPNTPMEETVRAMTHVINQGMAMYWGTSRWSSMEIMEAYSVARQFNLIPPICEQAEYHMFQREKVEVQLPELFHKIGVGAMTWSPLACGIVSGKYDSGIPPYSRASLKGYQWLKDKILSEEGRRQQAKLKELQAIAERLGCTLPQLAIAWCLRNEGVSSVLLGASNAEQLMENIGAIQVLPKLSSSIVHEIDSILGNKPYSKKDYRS

Row | SMILES | NADPH fluorescence slope
1 | Nc1cc(=O)[nH]c(SCC(=O)Nc2ccc(Br)cc2)n1 | 4.3e-05
2 | CCN(CCCNC(=O)CC1Oc2ccc(C)cc2NC1=O)Cc1ccccc1 (centres undefined) | -4.4e-05
3 | O=C(OCCN(CCOC(=O)c1ccncc1)S(=O)(=O)c1cccs1)c1ccncc1 | 1e-05
4 | CCc1c(C)c2ccc(OCC(=O)OC)cc2oc1=O | -1.1e-05
5 | COc1ccccc1-n1c(C)nnc1SCC(=O)Nc1cccc(C(C)=O)c1 | -8e-06
6 | O=C(CCNS(=O)(=O)c1ccc(Cl)cc1)NCc1ccccn1 | 8.2e-06
7 | O=C1CC(Cc2ccccc2)C(=O)N1CCCn1ccnc1 (centres undefined) | -6e-05
8 | CSc1ccccc1NC(=O)c1cnc2n(c1=O)CCS2 | 1e-05
9 | COc1ccc(C(=O)NCc2ccccc2OC)cc1 | -0.000293
10 | O=C(CSc1nnc(-c2ccc(Br)o2)n1Cc1ccccc1)c1ccccc1F | -4.8e-05
11 | Cc1ccc(/C=c2\s/c(=C(/C#N)C(=O)N3CCCC3)n(Cc3ccco3)c2=O)s1 | 2e-05
12 | O=C(NCc1ccccn1)c1cc(-n2cnnc2)ccc1Cl | -3.7e-05
13 | O=C(c1ccc2c(c1)OCO2)N1CCCN(C(=O)c2ccc3c(c2)OCO3)CC1 | -0.0001
14 | Cc1ccc(NC(=O)CCC(=O)O)cc1F | -7.1e-05
15 | COc1cc2c(N3CCOCC3)cc(O)c(CC(=O)Nc3ccccc3)c2cc1OC | -3.7e-06
16 | O=C(NCc1cccnc1)C1CCCN(S(=O)(=O)c2ccc(Cl)cc2)C1 (centres undefined) | -4.7e-05
17 | CCn1cc(C(=O)N2CCOCC2)c(=O)c2cc(S(=O)(=O)N(C)C3CCCCC3)ccc21 | -7.6e-06
18 | CC(C)N(C(=O)CSc1nnc(NC(=O)C2CCC2)s1)C(C)C | 2.4e-05
19 | Cc1ccc(CCSCC(=O)O)cn1 | -1.1e-05
20 | COc1cc(OC)cc(C(=O)N2c3ccc(F)cc3CCC2C)c1 (centres undefined) | -4.4e-05
21 | O=C(CN1C(=O)c2ccccc2S1(=O)=O)NCc1ccccc1Cl | -1.3e-05
22 | CC(C)[C@H](NC(=O)OC(C)(C)C)c1nnc(SCC(=O)Nc2ccc(Br)cc2)o1 | 2.2e-05
23 | O=C(NCc1cccs1)C1CC(=O)N(C2CCCC2)C1 (centres undefined) | 4.8e-05
24 | O=C(Nc1ccc2snnc2c1)N1CCN(c2ccccc2)CC1 | 7.2e-06

Target: Alpha-2C adrenergic receptor (Homo sapiens) (UniProt P18825)
Sequence (P18825 whole entry, looked up): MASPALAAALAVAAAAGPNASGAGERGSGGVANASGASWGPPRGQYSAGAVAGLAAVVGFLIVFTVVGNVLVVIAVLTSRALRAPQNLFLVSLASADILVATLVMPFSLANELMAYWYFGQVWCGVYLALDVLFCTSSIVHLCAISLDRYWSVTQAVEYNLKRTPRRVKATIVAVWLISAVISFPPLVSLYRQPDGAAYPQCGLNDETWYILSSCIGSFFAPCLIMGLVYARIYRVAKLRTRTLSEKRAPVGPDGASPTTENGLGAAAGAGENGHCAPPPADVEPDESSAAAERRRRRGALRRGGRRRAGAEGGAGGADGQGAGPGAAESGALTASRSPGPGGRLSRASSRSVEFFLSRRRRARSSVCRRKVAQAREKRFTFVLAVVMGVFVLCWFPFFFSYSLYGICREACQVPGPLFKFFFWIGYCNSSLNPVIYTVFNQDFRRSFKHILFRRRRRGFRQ
Assay: compounds altering alpha2C-coupled GIRK flux – cell-based, HEK293 alpha2C/GIRK1/2, thallium flux, primary screen (AID 624);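 also: slope of fluorescence ratio to pre-addition baseline per second over 15 to 24 s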
Settings: thallium flux BTC fluorescence, at 10 µM, actives lie on both sides

Row | SMILES | slope
25 | CCOc1ccc2nc(SCc3ccc(C(=O)OC)o3)[nH]c2c1 | 0.00497
26 | Cc1cc(C)nc(SCC(=O)Nc2ncc3c(n2)CCCC3=O)n1 | 0.00766
27 | O=C(Cn1cc2c(n1)CCCC2)NCCc1ccccc1 | 0.00628
28 | COc1ccc(-c2nnc(SCC(=O)Nc3sc4c(c3C#N)CCC4)n2CC2CCCO2)cc1 (centres undefined) | 0.00872
29 | O=C1c2ccccc2S(=O)(=O)N1Cc1nnc(-c2ccccc2Br)o1 | 0.00709
30 | O=C(CCc1ccccc1)Nc1ccncc1 | 0.00342
31 | CCCc1nnc(NC(=O)CCC(=O)N2CCN(CCOc3ccc(C)cc3)CC2)s1 | 0.0036
32 | O=C(/C=C1\NC2(CCCC2)Cc2ccccc21)N1CCOCC1 | 0.00501
33 | Cn1cnc(S(=O)(=O)NCc2cccs2)c1 | 0.00567
34 | CCOC(=O)c1oc2cccc(OC(C)=O)c2c1C | 0.00384
35 | CCC(C)(C)NC(=O)CN(Cc1ccc2c(c1)OCO2)C(=O)CCC(=O)Nc1ccccn1 | 0.00669
36 | Cc1ccc(C(=O)NC(Cc2c[nH]c3ccccc23)C(=O)O)o1 (centres undefined) | 0.0112 (active)
37 | Nc1cc(CN2C(=O)c3ccccc3C2=O)cc(Cl)c1O | 0.00582
38 | O=S(=O)(Nc1nc2ccccc2nc1NCc1ccco1)c1cccs1 | 0.00495
39 | COc1ccc(S(=O)(=O)Nc2cc(C)on2)cc1OC | 0.00556
40 | O=C(CSc1nccn1Cc1ccccc1)Nc1nccs1 | 0.00698
41 | Nc1cc(=O)[nH]c(SCC(=O)Nc2ccc(Br)cc2)n1 | 0.00582
42 | CCN(CCCNC(=O)CC1Oc2ccc(C)cc2NC1=O)Cc1ccccc1 (centres undefined) | 0.00631
43 | O=C(OCCN(CCOC(=O)c1ccncc1)S(=O)(=O)c1cccs1)c1ccncc1 | 0.00486
44 | CCc1c(C)c2ccc(OCC(=O)OC)cc2oc1=O | 0.00537

Row | SMILES | slope
45 | COc1ccccc1-n1c(C)nnc1SCC(=O)Nc1cccc(C(C)=O)c1 | 0.00484
46 | O=C(CCNS(=O)(=O)c1ccc(Cl)cc1)NCc1ccccn1 | 0.00312
47 | O=C1CC(Cc2ccccc2)C(=O)N1CCCn1ccnc1 (centres undefined) | 0.00527
48 | CSc1ccccc1NC(=O)c1cnc2n(c1=O)CCS2 | 0.00535
49 | COc1ccc(C(=O)NCc2ccccc2OC)cc1 | 0.00583
50 | O=C(CSc1nnc(-c2ccc(Br)o2)n1Cc1ccccc1)c1ccccc1F | 0.00522
51 | Cc1ccc(/C=c2\s/c(=C(/C#N)C(=O)N3CCCC3)n(Cc3ccco3)c2=O)s1 | 0.00315
52 | O=C(NCc1ccccn1)c1cc(-n2cnnc2)ccc1Cl | 0.00641
53 | O=C(c1ccc2c(c1)OCO2)N1CCCN(C(=O)c2ccc3c(c2)OCO3)CC1 | 0.0056
54 | Cc1ccc(NC(=O)CCC(=O)O)cc1F | 0.00611
55 | COc1cc2c(N3CCOCC3)cc(O)c(CC(=O)Nc3ccccc3)c2cc1OC | 0.00641
56 | O=C(NCc1cccnc1)C1CCCN(S(=O)(=O)c2ccc(Cl)cc2)C1 (centres undefined) | 0.00732
57 | CCn1cc(C(=O)N2CCOCC2)c(=O)c2cc(S(=O)(=O)N(C)C3CCCCC3)ccc21 | 0.00672
58 | CC(C)N(C(=O)CSc1nnc(NC(=O)C2CCC2)s1)C(C)C | 0.00479
59 | Cc1ccc(CCSCC(=O)O)cn1 | 0.00565
60 | COc1cc(OC)cc(C(=O)N2c3ccc(F)cc3CCC2C)c1 (centres undefined) | 0.0061
61 | O=C(CN1C(=O)c2ccccc2S1(=O)=O)NCc1ccccc1Cl | 0.0066
62 | CC(C)[C@H](NC(=O)OC(C)(C)C)c1nnc(SCC(=O)Nc2ccc(Br)cc2)o1 | 0.00396
63 | O=C(NCc1cccs1)C1CC(=O)N(C2CCCC2)C1 (centres undefined) | 0.00628
64 | O=C(Nc1ccc2snnc2c1)N1CCN(c2ccccc2)CC1 | 0.00518
